DRD3 antagonist: D3 dopamine receptor (human) antagonism; D3R cells, DiscoveRx beta-arrestin luminescence, antagonist mode; active compounds read low; max response, negative = inhibition, %; 360,000 tested, 2.5% active; AID 652054; in the data active means max response below about -50%; inconclusive means no clear call, values can overlap the other calls; further: on the % scale 0 is the no-effect control and ±100 the full control effect
Target sequence (P35462 whole entry, looked up): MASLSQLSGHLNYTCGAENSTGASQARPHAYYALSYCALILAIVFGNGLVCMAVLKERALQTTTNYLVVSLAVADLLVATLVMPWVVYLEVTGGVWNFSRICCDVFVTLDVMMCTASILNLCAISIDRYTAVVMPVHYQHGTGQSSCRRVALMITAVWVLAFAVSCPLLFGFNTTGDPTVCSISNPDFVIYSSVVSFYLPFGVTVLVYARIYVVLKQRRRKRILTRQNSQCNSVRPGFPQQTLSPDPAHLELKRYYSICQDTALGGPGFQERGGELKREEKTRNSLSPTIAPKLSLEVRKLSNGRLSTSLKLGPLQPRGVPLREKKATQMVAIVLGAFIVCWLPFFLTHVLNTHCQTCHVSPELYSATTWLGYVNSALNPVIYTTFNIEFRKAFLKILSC
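Cells expressing the human receptor were seeded at 1500 cells/well, incubated overnight at 37 degrees C in 5% CO2, then exposed to library compounds with dopamine controls for 90 minutes at 37 degrees C before luminescent detection.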
ATXN2 expr inh: reduces ATXN2 reporter expression in HEK-293 cells; HEK-293 ATXN2-luciferase reporter, luminescence, 24 h; Potency, µM (doses to about 57 µM), inactives show top-dose activity change, negative = inhibition, usual class: inhibitors; 360,000 tested, 0.72% active; AID 1745845; further: potency means the concentration at half of the fitted maximal effect; on the % scale 0 is the no-effect control and ±100 the full control effect; nearly all actives have a fitted effect of over 55% in size
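ATXN2-luciferase reporter cells (luciferase flanked by upstream and downstream ATXN2 gene portions) were treated 24 h at 37 °C with compounds at up to 57 uM. SteadyGlo luminescence gave expression; GF-AFC fluorescence gave viability.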
HepG2 viability: kills HepG2 cells in TGF-b inhibitor counter-screen | Potency, µM (series often up to 46.1 µM), without a hit: at the highest dose activity change, negative = cytotoxicity, actives largely listed as cytotoxic | 410,000 tested, 0.76% active | HepG2 CAGA-GFP viability, ATP luminescence, 18 h; further: potency means the concentration at half of the fitted maximal effect
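HepG2 CAGA-GFP cells (1000/well, DMEM with 1% FBS) received compound, then TGF-beta at 500 pg/mL final, and were incubated 18 hours at 37 degrees C. Viability was read by CellTiter-Glo luminescence. Media-only wells were set as complete cell-killing and DMSO as no toxicity.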
TGFb SMAD3 inh: TGF-b pathway inhibition; Potency, µM (top dose mostly 46.1 µM), for the others: top-dose activity, negative = inhibition, most hits filed as inhibitors; HepG2 CAGA-GFP TGF-b/SMAD3 reporter, GFP fluorescence, 18 h; TGF-beta stimulated, 500 pg/mL final; 410,000 tested, 1.2% active; further: potency means the concentration at half of the fitted maximal effect; on the % scale 0 is the no-effect control and ±100 the full control effect; nearly all actives have a fitted effect of over 65% in size
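Inhibition was scored as loss of TGF-beta-induced (500 pg/mL final, 18 hours, 37 degrees C) GFP in HEPG2 cells carrying a CAGA-GFP reporter, in DMEM with 1% FBS. Well GFP was summed per cell; Activity was normalised to unstimulated and stimulated DMSO wells, then concentration-response fitting.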
DRD3 agonist: activates the human D3 dopamine receptor; D3R DiscoveRx beta-arrestin cells, luminescence, 90 min; max activation, %; 410,000 tested, 0.58% active; in the data active means max activation above about 30%; further: 0% is about no effect
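Cells at 1500/well, incubated overnight, then treated with pinned compounds (dopamine as control) for 90 min at 37 degrees C. DiscoveRx reagent added for 30 - 60 minutes at room temperature; luminescence read.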
ATXN viability: cell viability loss in ATXN counter-screen; S2 cells (HEK-293 line with an ATXN2-luciferase reporter) viability, CellTiter-Fluor protease fluorescence, 24 h; Potency, µM (top dose mostly 56.7 µM), most hits filed as cytotoxic; AID 651635; 400,000 tested, 0.49% active; further: potency means the concentration at half of the fitted maximal effect; nearly all actives have a fitted effect of over 40% in size
* = called active by the depositor; i = inactive; ? = inconclusive; / = not tested or not shown; [ ] = another dose, or the depositor's remark. This is a sample that favours compounds with a hit; in the whole collection about 4.8% have one here. Unless noted, the call rests on the fitted dose curve; in most records, active means well fitted curve in the direction sought with a large enough effect; inconclusive means small, poorly fitted or top-dose-only effect, or another doubt; inactive means no such curve, though single readings can be large; an effect the other way counts as inactive or inconclusive.

SMILES	DRD3 antagonist	ATXN2 expr inh	HepG2 viability	TGFb SMAD3 inh	DRD3 agonist	ATXN viability
Cc1ccc(C(=O)NC(C#N)=C(Cl)Cl)cc1	-61*	-30%[11.3 µM]	-106%	?	-8	?
C[C@]12CC[C@H](O)CC1=CC[C@@H]1[C@H]2CC[C@]2(C)C(c3cccnc3)=CC[C@H]12	/	-7%[25.6 µM]	/	/	/	/
c1ccc2c(C3=NNC(=NC4CC4)SC3)c[nH]c2c1	-9	18µM*	8%	3%	2	i
CC(=NNC(=S)N1CC2CCC(CC2)C1)c1cccc(C)n1	-73*	-29%	-48%	?	1	?
COC(=O)c1ccc2nc(-c3cccc(Cl)c3)c(Cc3ccccc3OC)n2c1	7	15%	-25%	?	-6	i
CCOC(=O)c1c(-c2ccccc2)oc2ccc(NS(=O)(=O)c3ccc(OC)cc3)cc12	/	/	-27%	13µM*	-4	/
Cc1c(C)c2cccnc2c2ncccc12	-103*	?	-35%	10µM*	-21	?
Cc1ccc(CNC(=O)c2ccccc2NS(=O)(=O)c2ccc(Cl)nc2)cc1	22	-10%	-34%	16µM*	5	?
CC(C)CCOc1ccc(Cn2c(=O)oc3ccccc32)cc1	/	-3%	-2%	1%	-6	i
CC(=O)OCCNc1cc(SCc2ccco2)c2nonc2c1[N+](=O)[O-]	?	?	-58%	?	-1	?
CCCCCCCCCCCCN1[C@@H](CC(=O)O)c2cc(F)ccc2S1(=O)=O	1	4%	-29%	-10%	40*	i
COc1cc(OC)c(OC)cc1CNC1CCCCCC1	-23	-6%	-10%	4%	-12	i
Cc1ccc(SCC(=O)OCC(=O)N(CCC#N)c2ccccc2)cc1C	0	4%	1%	-2%	1	i
Cc1c(Br)cnc2ccccc12	/	/	-8%	0%	/	/
Cc1ccc(N2CC(NC(=O)C(=O)c3c[nH]c4ccccc34)CC2=O)cc1 (stereo not given)	/	/	-8%	2%	6	/
COc1ccc(-c2nc(CCNC(=O)c3c(F)cccc3Cl)cs2)cc1	/	/	-38%	?	5	/
CC(=O)OCCCNc1cc(Sc2nc3ccccc3s2)c2nonc2c1[N+](=O)[O-]	-78*	16µM*	-4%	?	-17	/
CCN1C(=O)/C(=C2\C=Cc3ccccc3N2CC)SC1=S	-91*	5%	1%	-14%	-14	?
Cc1cccc(N2CCN(C(=O)CSc3nc4ccccc4nc3N3CC(C)OC(C)C3)CC2)c1C (stereo not given)	39	-33%	-31%	-18%	76*	i
Cc1ccc(-c2csc3n[nH]c(=S)n23)cc1	-100*	0%	-6%	12%	-2	i
CCOC(=O)C1CCN(Cc2ccc(F)c(Br)c2)CC1	-78*	-21%	0%	18%	-49	i
CCOc1ccc(CC(=O)Nc2c(C(=O)c3ccccc3)oc3ccc(OC)cc23)cc1OCC	/	13%	-18%	-1%	3	i
Cc1ccc2c(Cl)c(C(=O)NCC(c3ccco3)N3CCCC3)sc2c1 (stereo not given)	1	/	1%	0%	-14	i
N#Cc1ccc2sn(-c3ccccc3)c(=O)c2c1	?	?	-40%	?	4	/
O=C(Nc1cc(Cl)ccc1Cl)C1CC(=O)N(c2ccc(Br)cc2)C1 (stereo not given)	-55*	-25%	-11%	-6%	-11	i

Compound activity: PubChem, National Center for Advancing Translational Sciences (NCATS)
